Assay results from paper PMC5540273 (PLoS ONE, 2017).

What was measured:
Conditions in all cases: concentration: 1 μM, replicates: in singlicate; n = 1
[1] = tested on: ULK2
[2] = tested on: ULK3
[3] = tested on: T1, VEGFR2
T1 construct: gene KDR

[4] = tested on: T2, VPS34
T2 construct: gene PIK3C3

[5] = tested on: VRK2
[6] = tested on: WEE1
[7] = tested on: WEE2
[8] = tested on: WNK1
[9] = tested on: WNK2
[10] = tested on: WNK3
[11] = tested on: WNK4
[12] = tested on: T3, YANK1
T3 construct: gene STK32A

[13] = tested on: T4, YANK2
T4 construct: gene STK32B

[14] = tested on: T5, YANK3
T5 construct: gene STK32C

[15] = tested on: T6, YES
T6 construct: gene YES1

[16] = tested on: T7, YSK1
T7 construct: gene STK25

[17] = tested on: T8, YSK4
T8 construct: gene MAP3K19

[18] = tested on: ZAK
[19] = tested on: ZAP70
[20] = tested on: T9, p38-alpha
T9 construct: gene MAPK14
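Also: KINOMEscan kinase panel screen.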

Compound	%Inh [1] [%]	%Inh [2] [%]	%Inh [3] [%]	%Inh [4] [%]	%Inh [5] [%]	%Inh [6] [%]	%Inh [7] [%]	%Inh [8] [%]	%Inh [9] [%]	%Inh [10] [%]	%Inh [11] [%]	%Inh [12] [%]	%Inh [13] [%]	%Inh [14] [%]	%Inh [15] [%]	%Inh [16] [%]	%Inh [17] [%]	%Inh [18] [%]	%Inh [19] [%]	%Inh [20] [%]
COc1ccc(Nc2nccc(N3CCC(NC(=O)Nc4ccc5c(c4)OCO5)C3)n2)cc1 (centres unmarked) [GSK1379745]	0	15	0	13	0	12	14	2	0	15	24	3	15	16	0	0	7	0	0	12
O=C(CCO)NCCn1ccc2ncnc(Nc3ccc(Oc4cccc(C(F)(F)F)c4)c(Cl)c3)c21	0	0	0	0	0	1	0	0	0	0	0	0	0	0	0	0	0	0	0	0
COC(=O)c1cccc(NC(=O)NCCNc2ccnc(Nc3ccc(F)cc3)n2)c1 [GSK1379883]	0	23	5	10	0	39	16	24	0	9	36	0	20	0	14	14	8	0	0	3
Cn1ccc2ncnc(Nc3ccc(Oc4cccc(Cl)c4)c(Cl)c3)c21	31	38	0	52	0	0	34	0	31	0	34	0	14	17	0	0	11	30	0	17
CSc1ccc(NC2=C(c3ccccc3Cl)C(=O)NC2=O)cc1 [SB-342411]	0	0	0	1	0	2	0	0	3	17	0	12	0	9	9	60	0	20	0	0
CN1c2ccc(-c3ccc(C(=O)NCCO)cc3)cc2-c2[nH]ncc2S1(=O)=O	30	0	44	30	0	0	1	0	0	0	0	0	0	0	12	13	8	20	0	0
Cc1cc(N2CCC(NS(=O)(=O)c3ccc(F)cc3)CC2)nc(Nc2cccc(C#N)c2)n1.O=C(O)C(F)(F)F [GSK1653537]	0	4	0	0	0	10	15	6	13	2	0	2	1	29	0	22	0	0	0	0
FC(F)(F)c1ccc(-c2nn3ncccc3c2-c2ccnc(Nc3cccc(C(F)(F)F)c3)n2)cc1 [GW828205]	0	0	0	8	0	5	11	0	0	0	0	0	0	0	0	0	0	0	42	0
O=C(c1ccc(-c2cc(-c3c[nH]nc3-c3ccccn3)ccn2)cc1)N1CCCC1 [GW792479]	0	0	0	26	0	30	0	0	0	0	14	0	13	0	0	0	0	28	2	7
Nc1nc(-c2ccc3c(N)n[nH]c3c2)cc(N2CCCCC2)n1 [GSK2228768]	0	0	0	0	0	39	0	0	0	0	0	0	0	0	0	1	0	0	0	0
